Measurements reported in PubChem BioAssay (NCATS).
Values joined by “and” are separate entries in the source; they are usually repeats but may differ in a detail not shown here. Equal entries are not always repeated. Values without a mark were called inactive. Results filed as inconclusive are left out. Active and inactive are the calls of the source. The call rests on the fitted dose curve; in most records, active means well fitted curve in the direction sought with a large enough effect; inconclusive means small, poorly fitted or top-dose-only effect, or another doubt; inactive means no such curve, though single readings can be large; an effect the other way counts as inactive or inconclusive.

Test system: not listed separately
Assay: qHTS for Activators of Parkin Expression: LOPAC Validation Assay (NLuc Reporter) (AID 720572;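 further: 0% = DMSO and 100% = positive control compound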)
Conditions: Parkin promoter NanoLuc reporter cells, luminescence, percent of positive control, DMSO as zero; series mostly up to 46.1 µM
Procedure, shortened: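 Neuronal cells with a Parkin promoter-driven FLuc/NLuc coincidence reporter were treated 24 h at 37 C in 7-point dose response (LOPAC). NLuc luminescence read after FLuc; signals normalized to DMSO and positive control (100%).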

Row | SMILES | outcome
1 | CCN1CCCC1CNC(=O)c1cc(S(N)(=O)=O)ccc1OC (configuration not stated) | inactive
2 | CC(C)NCC(O)c1ccc(NS(C)(=O)=O)cc1 (configuration not stated) | inactive
3 | O=C(O)C1CCCN(CCC=C(c2ccccc2)c2ccccc2)C1 (configuration not stated) | inactive
4 | NC(=O)c1ccc2[nH]ccc2c1 | inactive
5 | OCc1ccc(-c2nn(Cc3ccccc3)c3ccccc23)o1 | inactive
6 | CC1=C(C(=O)O)N2C(=O)[C@@H](NC(=O)C(N)c3ccccc3)[C@H]2SC1 (some centres not stated) | inactive
7 | CCN(CC)CC#CCOC(=O)C(O)(c1ccccc1)C1CCCCC1 (configuration not stated) | inactive
8 | CC1CC2C3CCC4=CC(=O)C=C[C@]4(C)[C@@]3(F)[C@@H](O)C[C@]2(C)[C@@]1(O)C(=O)CO (some centres not stated) | inactive

Test system: not listed separately
Assay: qHTS for Activators of Parkin Expression: LOPAC Validation Assay (FLuc Reporter) (AID 720573;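 further: 0% = DMSO and 100% = positive control compounds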)
Conditions: Cell line, PRKN promoter firefly luciferase reporter, vehicle wells = 0, positive control = 100%; series mostly up to 46.1 µM
Procedure, shortened: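 FLuc signal from Parkin-promoter coincidence reporter neuronal cells, normalized to DMSO and positive control (100%). Cells (1,500/well) pre-incubated 24 h, then exposed to LOPAC compounds in 7-point dose response for 24 h at 37 C, 5% CO2.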

Row | SMILES | outcome
9 | CCN1CCCC1CNC(=O)c1cc(S(N)(=O)=O)ccc1OC (configuration not stated) | inactive
10 | CC(C)NCC(O)c1ccc(NS(C)(=O)=O)cc1 (configuration not stated) | inactive
11 | O=C(O)C1CCCN(CCC=C(c2ccccc2)c2ccccc2)C1 (configuration not stated) | inactive
12 | NC(=O)c1ccc2[nH]ccc2c1 | inactive
13 | OCc1ccc(-c2nn(Cc3ccccc3)c3ccccc23)o1 | inactive
14 | CC1=C(C(=O)O)N2C(=O)[C@@H](NC(=O)C(N)c3ccccc3)[C@H]2SC1 (some centres not stated) | inactive
15 | CCN(CC)CC#CCOC(=O)C(O)(c1ccccc1)C1CCCCC1 (configuration not stated) | inactive
16 | CC1CC2C3CCC4=CC(=O)C=C[C@]4(C)[C@@]3(F)[C@@H](O)C[C@]2(C)[C@@]1(O)C(=O)CO (some centres not stated) | inactive

Target: T1, Hexokinase-4 (Homo sapiens) + Glucokinase regulatory protein (Homo sapiens) (UniProt P35557+Q14397)
Assay: qHTS assay for inhibitors of recombinant human GCK-GKRP interaction: Diaphorase-coupled assay (AID 743205)
Conditions: G6PDH/diaphorase resorufin fluorescence; series mostly up to 57.5 µM
Procedure, shortened: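 A kinetic fluorescence read (Ex 525/Em 590 nm, every minute for 30 minutes) tracked resorufin from a G6PDH-diaphorase coupled GCK reaction. It contained 10 nM GST-GCK, 10 nM FLAG-GKRP, 5 mM glucose, 0.4 mM ATP in Hepes pH 7.6. Normalized to with/without-enzyme DMSO controls.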

T1 sequence (P35557 whole entry, looked up): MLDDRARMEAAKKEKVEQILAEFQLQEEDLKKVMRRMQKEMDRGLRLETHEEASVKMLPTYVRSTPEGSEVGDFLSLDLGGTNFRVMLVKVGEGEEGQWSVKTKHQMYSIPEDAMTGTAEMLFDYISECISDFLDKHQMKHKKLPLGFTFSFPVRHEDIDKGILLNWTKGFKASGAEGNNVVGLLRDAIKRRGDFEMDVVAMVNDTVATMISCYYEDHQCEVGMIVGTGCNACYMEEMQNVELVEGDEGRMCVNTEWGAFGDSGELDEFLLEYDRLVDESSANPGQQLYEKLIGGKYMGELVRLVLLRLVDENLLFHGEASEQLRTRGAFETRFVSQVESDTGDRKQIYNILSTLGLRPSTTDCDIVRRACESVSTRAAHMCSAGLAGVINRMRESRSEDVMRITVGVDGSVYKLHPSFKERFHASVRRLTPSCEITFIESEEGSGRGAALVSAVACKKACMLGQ
T1 sequence (Q14397 whole entry, looked up): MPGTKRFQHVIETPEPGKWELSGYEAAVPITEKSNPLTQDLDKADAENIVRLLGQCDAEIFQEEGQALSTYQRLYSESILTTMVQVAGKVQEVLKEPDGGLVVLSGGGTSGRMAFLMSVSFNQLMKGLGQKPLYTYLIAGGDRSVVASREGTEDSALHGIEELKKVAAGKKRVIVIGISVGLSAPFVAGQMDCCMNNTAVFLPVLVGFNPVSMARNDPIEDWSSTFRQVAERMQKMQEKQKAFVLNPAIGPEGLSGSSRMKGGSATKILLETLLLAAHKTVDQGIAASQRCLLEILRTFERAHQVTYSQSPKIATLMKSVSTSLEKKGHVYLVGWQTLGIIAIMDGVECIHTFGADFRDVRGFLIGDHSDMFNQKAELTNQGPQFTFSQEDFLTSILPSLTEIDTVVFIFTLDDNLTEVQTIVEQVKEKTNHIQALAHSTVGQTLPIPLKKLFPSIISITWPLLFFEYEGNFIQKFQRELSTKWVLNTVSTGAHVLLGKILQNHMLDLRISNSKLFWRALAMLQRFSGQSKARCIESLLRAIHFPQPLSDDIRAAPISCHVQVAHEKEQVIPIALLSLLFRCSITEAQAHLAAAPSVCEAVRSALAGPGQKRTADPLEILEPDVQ

Row | SMILES | outcome
17 | CCN1CCCC1CNC(=O)c1cc(S(N)(=O)=O)ccc1OC (configuration not stated) | inactive
18 | CC(C)NCC(O)c1ccc(NS(C)(=O)=O)cc1 (configuration not stated) | inactive
19 | O=C(O)C1CCCN(CCC=C(c2ccccc2)c2ccccc2)C1 (configuration not stated) | inactive
20 | NC(=O)c1ccc2[nH]ccc2c1 | inactive
21 | OCc1ccc(-c2nn(Cc3ccccc3)c3ccccc23)o1 | inactive
22 | CC1=C(C(=O)O)N2C(=O)[C@@H](NC(=O)C(N)c3ccccc3)[C@H]2SC1 (some centres not stated) | inactive
23 | CCN(CC)CC#CCOC(=O)C(O)(c1ccccc1)C1CCCCC1 (configuration not stated) | inactive
24 | CC1CC2C3CCC4=CC(=O)C=C[C@]4(C)[C@@]3(F)[C@@H](O)C[C@]2(C)[C@@]1(O)C(=O)CO (some centres not stated) | inactive

Target: T1, Hexokinase-4 (Homo sapiens) + Glucokinase regulatory protein (Homo sapiens)
Assay: qHTS assay for inhibitors of recombinant human GCK-GKRP interaction: ADP-Glo assay (AID 743206);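 further: plate controls were DMSO plus enzyme for no effect and no enzyme for full effect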
Conditions: ADP-Glo luminescence, 60 min, 0% = vehicle-only wells with enzyme present; series mostly up to 76.9 µM
Procedure, shortened: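 GST-GCK and FLAG-GKRP (15 nM each in the dispensed mix, with 2 uM S6P) react with 0.4 mM ATP and 5 mM glucose (final) in Hepes pH 7.6 for 60 min at room temperature. ADP is measured by ADP-Glo luminescence.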

Row | SMILES | outcome
25 | CCN1CCCC1CNC(=O)c1cc(S(N)(=O)=O)ccc1OC (configuration not stated) | inactive
26 | CC(C)NCC(O)c1ccc(NS(C)(=O)=O)cc1 (configuration not stated) | inactive
27 | O=C(O)C1CCCN(CCC=C(c2ccccc2)c2ccccc2)C1 (configuration not stated) | inactive
28 | NC(=O)c1ccc2[nH]ccc2c1 | inactive
29 | OCc1ccc(-c2nn(Cc3ccccc3)c3ccccc23)o1 | inactive
30 | CC1=C(C(=O)O)N2C(=O)[C@@H](NC(=O)C(N)c3ccccc3)[C@H]2SC1 (some centres not stated) | inactive
31 | CCN(CC)CC#CCOC(=O)C(O)(c1ccccc1)C1CCCCC1 (configuration not stated) | inactive
32 | CC1CC2C3CCC4=CC(=O)C=C[C@]4(C)[C@@]3(F)[C@@H](O)C[C@]2(C)[C@@]1(O)C(=O)CO (some centres not stated) | inactive

Target: T1, Hexokinase-4 (Homo sapiens) + Glucokinase regulatory protein (Homo sapiens)
Assay: qHTS assay for inhibitors of recombinant human GCK-GKRP interaction: HTRF assay (AID 743207);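 further: 0% = DMSO with GCK present and -100% = DMSO wells lacking GCK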
Conditions: recombinant GCK-GKRP HTRF binding, 60 min, with sorbitol-6-phosphate; series mostly up to 57.5 µM
Procedure, shortened: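 After 60 min equilibration at room temperature with anti-FLAG XL665 and anti-GST antibodies, FRET ratio (665/615 nm, excitation 320 nm) was read. Proteins: GST-GCK and FLAG-GKRP, each 5 nM, plus 2 uM S6P, pH 7.1 buffer; GCK-free wells define minimum signal.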

Row | SMILES | outcome
33 | CCN1CCCC1CNC(=O)c1cc(S(N)(=O)=O)ccc1OC (configuration not stated) | inactive
34 | CC(C)NCC(O)c1ccc(NS(C)(=O)=O)cc1 (configuration not stated) | inactive
35 | O=C(O)C1CCCN(CCC=C(c2ccccc2)c2ccccc2)C1 (configuration not stated) | inactive
36 | NC(=O)c1ccc2[nH]ccc2c1 | inactive
37 | OCc1ccc(-c2nn(Cc3ccccc3)c3ccccc23)o1 | inactive
38 | CC1=C(C(=O)O)N2C(=O)[C@@H](NC(=O)C(N)c3ccccc3)[C@H]2SC1 (some centres not stated) | inactive
39 | CCN(CC)CC#CCOC(=O)C(O)(c1ccccc1)C1CCCCC1 (configuration not stated) | inactive
40 | CC1CC2C3CCC4=CC(=O)C=C[C@]4(C)[C@@]3(F)[C@@H](O)C[C@]2(C)[C@@]1(O)C(=O)CO (some centres not stated) | inactive

Test system: not listed separately
Assay: qHTS Assay for Identifying Gametocytocidal Compounds (AID 743244);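 further: on the % scale 0 is the no-effect control and ±100 the full control effect; actives lower the fluorescent signal which means gametocytes are killed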
Conditions: P. falciparum 3D7 stage III-V gametocytes, alamarBlue, 72 h; max response: hits give low values
Procedure, shortened: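 Stage III-V P. falciparum 3D7 gametocytes, 20,000 per well, were exposed to compounds for 72 h at 37C, 5% CO2. AlamarBlue was then added for 24 h and viability was read as fluorescence at Ex 525/Em 598 nm.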

Row | SMILES | max response
41 | CCN1CCCC1CNC(=O)c1cc(S(N)(=O)=O)ccc1OC (configuration not stated) | 13%
42 | O=NN(CCCl)C(=O)NC1CCCCC1 | -7.36%
43 | Nc1nc(F)nc2c1ncn2[C@@H]1O[C@H](CO)[C@@H](O)[C@@H]1O | 0.368% and 0.376%
44 | Cc1cccc(Nc2ccncc2S(=O)(=O)NC(=O)NC(C)C)c1 | -10.6%
45 | CC(C)NCC(O)c1ccc(NS(C)(=O)=O)cc1 (configuration not stated) | -0.473% and -8.06% and 37.8%
46 | CCN(C)C(=O)Oc1cccc([C@H](C)N(C)C)c1 | -3.35%
47 | COc1cccc(N(C)C(=S)Oc2ccc3c(c2)CCCC3)n1 | -0.766%
48 | CC(=O)[C@H]1CC[C@H]2[C@@H]3CC=C4C[C@@H](O)CC[C@]4(C)[C@H]3CC[C@]12C | 11.7%
49 | N[C@@H](C(=O)N[C@@H]1C(=O)N2C(C(=O)O)=C(Cl)CS[C@H]12)c1ccccc1 | 19.9%
50 | CCCCOc1ccc(CC(=O)NO)cc1 | 1.51%
51 | CN(C)CCc1c[nH]c2ccc(CS(=O)(=O)N3CCCC3)cc12 | 1.18%
52 | CCCc1nc(C)c2c(=O)[nH]c(-c3cc(S(=O)(=O)N4CCN(CC)CC4)ccc3OCC)nn12 | 1.11%
53 | O=C(O)C1CCCN(CCC=C(c2ccccc2)c2ccccc2)C1 (configuration not stated) | 17.5%
54 | CCn1cc(C(=O)O)c(=O)c2cc(F)c(N3CCNCC3)cc21 | 1.43% and -0.58%
55 | NCCCC(O)(P(=O)(O)O)P(=O)(O)O | 14.9%
56 | C[C@@H]1C[C@H]2[C@@H]3CCC4=CC(=O)C=C[C@]4(C)[C@@]3(Cl)[C@@H](O)C[C@]2(C)[C@@]1(OC(=O)c1ccco1)C(=O)CCl | 3.64%
57 | COc1ncnc(NS(=O)(=O)c2ccc(N)cc2)c1OC | -8.03%
58 | NC(=O)c1ccc2[nH]ccc2c1 | 11.4%
59 | OCc1ccc(-c2nn(Cc3ccccc3)c3ccccc23)o1 | -5.09%

Row | SMILES | max response
60 | CN(Cc1cc(Br)cc(Br)c1N)C1CCCCC1 | -1.96%
61 | O=C(O)c1ccc(-n2nc(-c3ccccc3O)nc2-c2ccccc2O)cc1 | -16.4%
62 | CC1=C(C(=O)O)N2C(=O)[C@@H](NC(=O)C(N)c3ccccc3)[C@H]2SC1 (some centres not stated) | 7.37%
63 | COc1cc(NS(=O)(=O)c2ccc(N)cc2)nc(OC)n1 | 22.6%
64 | CC1(C)[C@H](C(=O)O)N2C(=O)C[C@H]2S1(=O)=O | 0.138%
65 | C[C@@H]1CN(c2c(F)c(N)c3c(=O)c(C(=O)O)cn(C4CC4)c3c2F)C[C@H](C)N1 | 13.9%
66 | COc1ccc2c(c1)c(CC(=O)OCC(=O)O)c(C)n2C(=O)c1ccc(Cl)cc1 | -13.1%
67 | NC(=O)N1c2ccccc2CC(=O)c2ccccc21 | 34.3%
68 | CC(C)(C#N)c1cc(Cn2cncn2)cc(C(C)(C)C#N)c1 | 7.01%
69 | CCN(CC)CC#CCOC(=O)C(O)(c1ccccc1)C1CCCCC1 (configuration not stated) | -0.0303% and 25.9%
70 | COc1c(N2CCNC(C)C2)c(F)cc2c(=O)c(C(=O)O)cn(C3CC3)c12 (configuration not stated) | -5.93%
71 | CCOc1cc(N)c(Cl)cc1C(=O)NCC1CN(Cc2ccc(F)cc2)CCO1 (configuration not stated) | 1.28%
72 | Cc1cccc(N(C)C(=S)Oc2ccc3ccccc3c2)c1 | 6.54%
73 | CO[C@@H]1[C@@H](OC(N)=O)[C@@H](O)[C@H](Oc2ccc3c(O)c(NC(=O)c4ccc(O)c(CC=C(C)C)c4)c(=O)oc3c2C)OC1(C)C | 1.46%
74 | CC[C@H](NC(C)C)[C@H](O)c1ccc(O)c2[nH]c(=O)ccc12 | 0.956%
75 | CCCN[C@H]1CCc2nc(N)sc2C1 | -5.22%
76 | CC1CC2C3CCC4=CC(=O)C=C[C@]4(C)[C@@]3(F)[C@@H](O)C[C@]2(C)[C@@]1(O)C(=O)CO (some centres not stated) | 8.59%
77 | Nc1[nH]c(=O)ncc1F | -2.11%
